The record followed here is PubChem BioAssay AID1159580 (chemical genetic matrix, 2015).

Among all 5,500 compounds or so, about 2,000 (36%) were called active. About 18% were inconclusive and are not listed. The list shows a part of the results. Unmarked numbers belong to inactive results. No stated cut-off is given here; in the data, active means normalized growth mostly below about 0.91 (no sharp cut-off); inconclusive means no clear call, values can overlap the other calls; inactive means mostly above about 0.92.

The nature of this assay: chemical genetic growth profiling, strain panel (AID 1159580).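 Further: tested at 20 µM; growth read once vehicle control cultures reached saturation at 30 °C; 1 = growth at the plate median or of vehicle wells; lower values mean less growth of the strain.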 The conditions noted are these: S. cerevisiae deletion strains, growth OD.

In the case of `CC(C)N=c1cc2n(-c3ccc(Cl)cc3)c3ccccc3nc-2cc1Nc1ccc(Cl)cc1`, the normalized growth (locus YHR030C, strain SLT2, hits give low values) is 0.929; the normalized growth (locus YHR079C, strain IRE1, hits give low values) is 0.812 (active); the normalized growth (locus YJL095W, strain BCK1, hits give low values) is 0.869 (active); the normalized growth (locus YJR066W, strain TOR1, hits give low values) was 0.948; the normalized growth (locus YLR113W, strain HOG1, hits give low values) was 0.807 (active); the normalized growth (locus YNL183C, strain NPR1, hits give low values) was 0.9. Moreover, the normalized growth by setting is: (locus YOR231W, strain MKK1, hits give low values) 0.831 (active); (locus YPL256C, strain CLN2, hits give low values) 0.818 (active).
